Assay outcomes: PubChem, The Scripps Research Institute Molecular Screening Center
M1 PAM: human CHRM1 positive allosteric modulation | CHO-K1 hM1, Fluo-8 calcium fluorescence, ACh EC20; 0% = ACh EC20, 100% = maximal ACh | activation, % at 3 µM | actives 0.088% (n = 360,000); in the data active means activation above about 19%, passing the limit was not always enough
Target sequence (P11229 whole entry, looked up): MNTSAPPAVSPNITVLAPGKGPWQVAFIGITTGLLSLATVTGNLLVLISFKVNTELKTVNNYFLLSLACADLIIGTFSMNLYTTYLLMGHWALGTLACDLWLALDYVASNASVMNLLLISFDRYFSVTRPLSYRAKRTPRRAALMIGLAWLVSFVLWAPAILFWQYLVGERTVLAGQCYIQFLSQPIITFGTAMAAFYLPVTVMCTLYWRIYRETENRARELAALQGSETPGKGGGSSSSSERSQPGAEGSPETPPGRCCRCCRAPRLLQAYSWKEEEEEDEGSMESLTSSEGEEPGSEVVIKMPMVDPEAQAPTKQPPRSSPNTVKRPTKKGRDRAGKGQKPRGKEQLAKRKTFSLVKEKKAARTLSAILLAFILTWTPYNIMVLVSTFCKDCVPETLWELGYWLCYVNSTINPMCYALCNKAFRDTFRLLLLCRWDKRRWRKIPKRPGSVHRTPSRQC
M1 antag: human CHRM1 antagonism; AID 588852; P11229; actives 1.3% (n = 360,000); inhibition, % at 3 µM; CHO-K1 hM1, Fluo-8 calcium fluorescence, ACh EC80 antagonist;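 active means percent inhibition above its own plate's cutoff, namely the mean of that plate's compound wells plus 3 SD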;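 further: peak over basal fluorescence ratio during 140 s after agonist addition; 0% = ACh EC80 plus DMSO and 100% = DMSO alone without agonist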
M1 ag parental: counter-screen for M1 agonists: effect in parental CHO-K1 cells; activation, % at 3 µM; Fluo-8 calcium fluorescence; scaled to maximal ATP response, vehicle zero; actives 0.48% (n = 360,000); in the data active means activation above about 15%;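 further: untransfected CHO-K1 host cells lacking M1 receptor as counterscreen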
CHO-K1 Ca antag: M1 antagonist counterscreen hit in parental CHO-K1 cells; ATP-induced calcium, Fluo-8 fluorescence; inhibition, % at 3 µM; actives 0.6% (n = 360,000);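 active means inhibition above a per-plate cutoff, the plate's mean sample inhibition plus 3 SD, cut at about 24% in these data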;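 further: 0% = DMSO plus EC80 ATP and 100% = DMSO alone without ATP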
M1 PAM parental: M1 PAM counterscreen hit in parental CHO-K1 cells. ATP EC20, Fluo-8 calcium fluorescence; 0% at ATP EC20, 100% at ATP max. activation, % at 3 µM. actives 0.02% (n = 360,000);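 active means activation above the run cutoff, the mean activation of all test compounds plus 3 SD, cut at about 40% in these data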;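 further: peak over basal fluorescence ratio in a 140 s read after ATP addition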
M1 ag: agonists of human M1 muscarinic receptor | actives 0.33% (n = 360,000) | AID 588814 | activation, % at 3 µM | P11229 | CHO-K1 hM1, Fluo-8 calcium fluorescence, agonist mode; 0% DMSO, 100% acetylcholine EC100;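 active means activation above the run's mean compound activation plus 3 SD, cut at about 16% in these data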;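 further: peak over basal fluorescence ratio within a 140 s kinetic read after compound addition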
An asterisk follows results filed as active; nt = no result given. Sampled rows, rich in hits. Any-hit rate of the full collection: about 2.3%.

SMILES | M1 PAM | M1 antag | M1 ag parental | CHO-K1 Ca antag | M1 PAM parental | M1 ag
C[C@@H]1CCCCO[C@@H](CN(C)Cc2ccncc2)[C@@H](C)CN([C@H](C)CO)C(=O)c2cc(NC(=O)c3ccccc3)ccc2O1 | 2.1 | -4.5 | 0.0 | -10.9 | 6.8 | -3.1
CC(C)C[C@H]1CN(CCCC[C@H]2CNC(=O)C(=O)N2Cc2ccccc2)C(=O)C(=O)N1CCc1ccc(O)cc1 | nt | nt | 1.3 | -12.5 | 14.2 | nt
O=C(Nc1nnc(-c2ccc3c(c2)CCCC3)o1)C1COc2ccccc2O1 (stereo not drawn) | -3.5 | 3.3 | -0.6 | 25.5* | -10.3 | -4.3
COc1cccc(C(NC(C)=O)c2nc(-c3csc4ccccc34)cs2)c1 (stereo not drawn) | -5.7 | 7.5 | 0.6 | 2.0 | -11.4 | -0.7
Cc1ccsc1C(=O)N1CCC1(C)C(=O)NS(=O)(=O)c1ccccc1C(F)(F)F (stereo not drawn) | 3.5 | -14.6 | 0.6 | -12.9 | 10.2 | -2.4
CCC(c1nnnn1C1CCCC1)N1CCN(C/C=C/c2ccccc2)CC1 (stereo not drawn) | -4.4 | -20.5 | 6.4 | -9.8 | 14.1 | -3.4
CC1CCC(NC(=O)C2CCC(CNS(=O)(=O)c3ccc4c(c3)C(C)(C)C(=O)N4C)CC2)CC1 (stereo not drawn) | 13.3 | -13.4 | 0.5 | -6.9 | 10.9 | -7.2
CCOc1ccc(NC(=O)CN(C)C(=O)c2cc(-c3ccc(OC)cc3)nc3ccccc23)cc1OCC | -8.2 | 30.3* | 5.3 | 14.1 | -15.3 | -2.1
O=C(Cc1ccc(Br)cc1)Nc1ncc([N+](=O)[O-])s1 | -12.0 | 35.0 | 16.4* | 23.8* | -30.8 | 7.8
CC1(C(=O)Nc2ccc3ccccc3c2)CCC(=O)N1CC(F)(F)F (stereo not drawn) | 3.8 | 8.7 | 0.2 | 32.0* | -9.1 | 0.9
CC(C)CNc1ncnc2c1ncn2[C@H]1CN(Cc2ccc(-c3ccccc3)cc2)C[C@@H](CO)O1 | -8.6 | 28.4* | 11.4 | 10.4 | -8.9 | 3.4
Cn1c(-c2ccccc2)c(Sc2ccccc2)c2cc(-c3ccc4[nH]ccc4c3)ccc21 | nt | nt | 0.9 | -13.8 | -7.3 | nt
CCOC(=O)C1(C)CCN1C(=O)c1cc(C)n(C(C)(C)C)n1 (stereo not drawn) | 11.2 | -20.9 | -0.1 | 12.6 | 0.9 | -2.5
O=S1(=O)C[C@H](N2CC[C@@H](O)C2)[C@@H](COCc2ccccc2)N1 | -0.8 | 7.6 | -0.2 | 26.9* | -7.9 | -4.7
CCOc1ccc(CN2CCN(S(=O)(=O)c3ccc(NC(C)=O)cc3)CC2)cc1 | 7.5 | -5.7 | 22.1* | -6.7 | 7.0 | -10.9
CC[C@H]1O[C@H](C)CC2=C1C(=O)OC(C)(C)O2 | nt | nt | 0.6 | -8.4 | 7.2 | nt
COc1cccc(OCCSc2nc(N)cc(N)n2)c1 | -4.5 | 10.3 | 0.2 | 26.9* | -6.7 | -1.0
CC(=O)c1c(C)[nH]c(C(=O)OCC(=O)Nc2cccc(S(=O)(=O)N(C)C)c2)c1C | 9.4 | -11.2 | 0.5 | -6.6 | 0.9 | -4.2
Cc1sc[n+](CC(=O)c2ccc(Br)cc2)c1C | -2.3 | 4.5 | 0.6 | -8.3 | 2.9 | -5.3
O=C(C1CCCN(S(=O)(=O)c2cccs2)C1)N1CCc2ccccc2C1 (stereo not drawn) | 3.9 | -24.7 | 2.2 | -12.6 | 17.6 | -0.1
CSc1cccc(NC(=O)CCCOc2cc(=O)n(C)c3ccccc23)c1 | 7.7 | -18.1 | 1.0 | 1.4 | 8.3 | -4.3
CCOc1ccc(N2CC(C(=O)Nc3nnc(CC)s3)CC2=O)cc1 (stereo not drawn) | 28.4* | 0.8 | -0.6 | -3.6 | 16.6 | -3.7
Cc1nn(Cc2ccc(C(=O)Nc3ccccc3C(F)(F)F)o2)c(C)c1Br | -7.4 | 6.2 | 2.3 | 2.3 | 4.4 | 0.8
Nc1nc(N2CCCCC2)nc2ccccc12 | -10.3 | 25.8 | -0.2 | 10.4 | -6.7 | -4.5
CC(C)NC(=O)c1cc(C2CCCCN2C(=O)c2cc(C(C)(C)C)nn2C)on1 (stereo not drawn) | 12.5 | -12.9 | 0.5 | -5.0 | 16.2 | -6.5
SMILES | M1 PAM | M1 antag | M1 ag parental | CHO-K1 Ca antag | M1 PAM parental | M1 ag
CCOC(=O)C1CCN(C(=O)COC(=O)c2cccc(NS(=O)(=O)c3ccccc3)c2)CC1 | -3.8 | 1.2 | 6.3 | -9.7 | 15.7 | -2.3
c1ccc(COc2ccc(OCCCN3CCCCC3)cc2)cc1 | -26.2 | 49.6* | 1.6 | 19.4 | -6.5 | -4.6
COc1ccc([C@H]2N[C@]3(CCCN(Cc4ccc(C)cc4)C3=O)[C@H]3C(=O)N(Cc4ccccc4)C(=O)[C@@H]23)cc1 | 3.5 | -13.4 | 1.7 | 0.2 | 17.8 | -8.6
Cc1c(CCOC(=O)c2ccc(Cl)cc2Cl)sc[n+]1CC(=O)c1ccccc1 | -29.0 | 95.3* | 2.3 | -6.8 | -5.6 | -3.3
Cc1ncc([N+](=O)[O-])n1CC(=O)Nc1ccccc1Cl | 10.5 | -5.5 | 3.4 | -2.9 | 19.3 | -2.9
CN(C)CC/C=C1/c2ccc(F)cc2Sc2ccc(Cl)cc21 | -25.1 | 100.0* | 7.4 | -10.7 | 21.9 | -5.8
COc1cc(C2C=C(c3cccs3)Nc3ncnn32)cc(OC)c1OC (stereo not drawn) | -1.8 | 7.9 | 19.7* | 3.5 | -2.1 | 12.2
Cc1ccc(Sc2c([N+](=O)[O-])c(C)nn2C)cc1 | -28.1 | 87.9* | -0.3 | -1.7 | -11.7 | -7.7
Cc1ccc2c(c1)C(=O)N1[C@H]3c4ccccc4OC[C@@H]3[C@H](c3ccccc3)[C@]1(C)C(=O)N2 | -30.3 | 64.8* | -0.5 | -5.3 | 9.5 | -7.9
COc1ccc([C@H]2C[C@H](O)[C@@H](n3cc(COC(=O)c4ccccc4)nn3)CN2CC2CCCCC2)cc1 | 4.0 | -14.3 | 1.7 | -6.1 | 14.6 | -5.3
Cc1ccc2nc(-c3cccc(Br)c3)c(Cc3ccccc3C(F)(F)F)n2c1 | -2.9 | -17.5 | -0.7 | -7.9 | 3.1 | -5.2
Cc1ccc2c3c(cccc13)-c1ccccc1C2=O | 1.1 | -1.5 | 1.0 | -9.7 | 11.8 | -7.5
CCN(CC)CCNC(=O)c1ccc(NC(=O)c2c(C)nn(-c3ccc(F)cc3)c2Cl)cc1 | -33.4 | 100.7* | 3.0 | -0.6 | 2.9 | -9.7
CN1CCC(OC(=O)c2ccc(Cl)cc2Cl)CC1 | -6.8 | -0.6 | 2.2 | -8.2 | 16.0 | -11.4
Cc1ccc(C(=O)NCC(C)(C)O)cc1 | -3.4 | 15.5 | 0.0 | 26.3* | -7.9 | -2.2
CN(C)c1cccc(F)c1C(=O)NC(=O)Nc1ccc(Cl)cc1 | -10.4 | 4.2 | 0.7 | -5.5 | 5.0 | -6.8
CCCOC1CCCN(C(=O)c2cc(Cl)c(Cl)cc2C(=O)O)C1 (stereo not drawn) | -18.1 | 51.7* | -0.1 | -10.1 | 10.0 | 59.7*
COc1ccc(N2CCN(S(=O)(=O)c3cccc4nsnc34)CC2)cc1 | 8.2 | -5.7 | 0.7 | -10.4 | 0.3 | -1.1
c1ccc(-c2nnc(N3CCN(c4ccccn4)CC3)c3ccccc23)cc1 | -17.9 | 47.5* | 2.1 | 20.9 | -7.2 | -3.2
O=C(c1ccc(OC2CCN(CCc3ccccc3)CC2)cc1)N1CCCC1 | -9.6 | 8.7 | 1.5 | -7.7 | 10.9 | -4.8
Cc1cnc(CN(C)C(=O)C2CCC(=O)N(CCc3ccc(Cl)cc3)C2)[nH]1 (stereo not drawn) | 2.8 | -5.6 | -0.1 | -0.1 | 0.7 | -6.8
Cn1c(=O)c2c(nc(SCCN3CCCCC3)n2Cc2ccccc2)n(C)c1=O | -16.6 | 39.1* | 0.2 | -8.1 | 9.1 | -5.9
